HCMV antiviral = blocks human cytomegalovirus replication; AID 1259415; HFF cells, HCMV-luciferase reporter, 72 h; stronger effect = lower value; activity change, negative = inhibition, % at 57.5 µM; actives 4.5% (n = 410,000); in the data active = activity change below about -60%; inconclusive = no clear call, values can overlap the other calls; inactive = above about -39%
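Screen run at 2 compound doses on HFFs infected with reporter HCMV, MOI 1 PFU/cell. Luciferase activity from cell lysates at 72 h post infection gave inhibition relative to buffer-only and Salinomycin wells.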
Pf growth 48h = inhibits P. falciparum growth in the first generation, 48 h | P. falciparum luciferase growth in erythrocytes, 48 h | Potency, µM (top dose mostly 28.7 µM), most hits filed as inhibitors | actives 5.9% (n = 310,000) | AID 504832
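Luciferase-expressing P. falciparum in infected erythrocytes (2% hematocrit, 0.1% parasitemia final) in RPMI 1640/0.5% Albumax were exposed to compound for 48 hours at 37 C, 5% CO2; growth read as luminescence.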
CHX counter = affects cycloheximide protein synthesis inhibition readout, counter-screen; cell reporter, cycloheximide protein synthesis inhibition counterscreen; max response, %; actives 12% (n = 300,000); AID 2314; in the data active = max response mostly above about 13%, no sharp cut-off; inactive = mostly below about 14%; note: read at 38.3 µM for the half of the compounds with a filed dose
Pf growth 96h = P. falciparum growth inhibition at 96 hour, primary screen for plastid delayed-death inhibitors; P. falciparum luciferase reporter growth, 96 h; Potency, µM (top dose mostly 28.7 µM), hits mostly inhibitors; actives 6.9% (n = 320,000)
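Infected RBCs, 2% Hct / 0.05% parasitemia final; luciferase-reporter P. falciparum; cpd 96 h, 37 C, 5% CO2; luciferase detection reagent; luminescence.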
HCV inhibitor = blocks hepatitis C virus. Huh7.5.1 HCVcc-Cre infection, luciferase reporter, 44 h. Potency, µM (doses to about 41.8 µM), actives largely listed as inhibitors. actives 3.4% (n = 340,000)
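Whole-lifecycle infectious HCVcc-Cre system; cells 1,000/well, compound then virus (~0.5 moi) added 4 h after plating, 44 h culture. Luciferase read 15 sec following 15 min substrate incubation, room temp.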
Shiga toxin inh = inhibitors of Shiga toxin in Vero cells; Vero cells, Shiga toxin protein synthesis inhibition reporter; actives 9.2% (n = 290,000); AID 2315; inhibition, % at 38.7 µM; in the data active = inhibition mostly above about 28%, no sharp cut-off; inactive = mostly below about 43%
Hits are given with their value; – = inactive; ? = inconclusive; · = no result given; [ ] = dose if it differs, or a comment. An excerpt weighted towards active compounds, which were near 21% of everything screened. Unless noted, calls come from the whole dose curve; as a rule, active = well fitted inhibition curve with a large enough effect; inconclusive = small, poorly fitted or top-dose-only effect, or another doubt; inactive = no such curve, though single readings can be large or run the other way.

SMILES | HCMV antiviral | Pf growth 48h | CHX counter | Pf growth 96h | HCV inhibitor | Shiga toxin inh
O=c1c(Br)ccc(Br)cc1Br | -77 | · | · | · | ? | ·
COCCCNC(=O)/C=C/c1cccc(Cl)c1 | – | – | 21 | – | – | –
COc1cccc(Nc2c(Nc3cccc(OC)c3)c(=O)c2=O)c1 | – | ? | – | ? | – | –
O=C(/C=C/c1ccccc1)NCCCNC(=O)/C=C/c1ccccc1 | – | ? | – | 8.3µM | – | –
Cc1cccc(N2CCN(S(=O)(=O)c3ccc(-c4ccc(=O)[nH]n4)o3)CC2)c1C | -63.1 | ? | – | – | – | –
C[N+](C)(N)CCOC(=O)C(O)(c1ccccc1)C1CCCCC1 (stereo not given) | – | · | · | · | – | ·
Cc1cc(O)c(N)c(C)c1Cl | – | 3.3µM | – | ? | – | –
COc1ccc2[nH]c(=O)c(CN(CCO)S(=O)(=O)c3ccc(C)cc3)cc2c1 | – | – | – | – | – | –
COc1cccc(CNC(=O)c2cc(S(=O)(=O)N3CCOCC3)ccc2N2CCCC2)c1 | – | ? | · | ? | – | ·
Clc1nc(-c2ccccc2)cc(-c2ccccc2)n1 | – | – | 17 | ? | ? | –
c1cc2[nH]snc2c2nc(C3CC3)nc12 | ? | – | 28 | – | ? | –
CCOC(=O)[C@@H]1[C@H]2COc3cc(OC)ccc3[C@@H]2N2C(=O)N(c3ccc(C(F)(F)F)cc3)C(=O)[C@]12C | – | ? | – | 12µM | – | –
O=C(/C=C/c1ccc(F)cc1)NC(=S)Nc1ccccc1O | – | –[0.00184 µM] | – | – | – | –
Cc1ccc(CCNC(=O)CCn2nc(-c3ccc(Cl)cc3)ccc2=O)cc1 | – | · | · | · | · | ·
O=C(N=Nc1c(O)[nH]c2ccc(Br)cc12)c1ccco1 | – | · | · | · | · | ·
CCOc1ccc(C(=O)NCc2nc3cccnc3n2Cc2ccc(F)cc2)cc1OCC | – | · | · | · | · | ·
COC(=O)C1=C(c2ccc(OCc3ccccc3)cc2)C[C@@H]2CC[C@H]1N2C(=O)NCCCCc1ccccc1 | – | · | · | · | · | ·
CCOC(=O)N1CCN(C(=O)c2noc3c2COc2ccccc2-3)CC1 | – | – | 20 | ? | – | –
C#CCOCCOCCOCCNc1nc(N2CCN(C(=O)CCCCCCCCCCNC(=O)[C@H](CCCCN)n3cc(C[C@@H](C)CC)nn3)CC2)nc(N2CCN(C(=O)CCCCCCCCCCNC(=O)[C@H](CCCN=C(N)N)n3cc(C[C@@H](C)CC)nn3)CC2)n1 | · | 3.3µM | · | 3.3µM | ? | ·
CCOc1ccc(CCN2C(=S)N([C@@H](CC(C)C)CN3CCC[C@@H]3CN3C(=S)NC[C@@H]3CC(C)C)C[C@@H]2CC(C)C)cc1 | – | · | · | · | · | ·
CCOC(=O)C1CCCN(Cc2c(C(=O)N3CCOCC3)nc3ccccn23)C1 (stereo not given) | – | – | – | 9.3µM | – | –
COc1ccc(C)cc1NC(=O)c1ccc2c(c1)CCN2S(=O)(=O)c1ccc(Cl)cc1 | – | · | · | · | · | ·
CCCC(=O)Nc1ccc(NC(=O)c2ccccn2)cn1 | – | – | 23 | · | – | –
O=C1C=CC(=O)N1Cc1ccccn1 | – | · | · | · | ? | ·
Cc1cc(NC(=O)c2cc(C(C)C)on2)no1 | – | – | 48 | ? | – | 67
SMILES | HCMV antiviral | Pf growth 48h | CHX counter | Pf growth 96h | HCV inhibitor | Shiga toxin inh
O=C(NCCCNCc1ccccc1)c1ccncc1 | – | – | – | ? | – | –
COc1cccc(C2=NOC(C(=O)NCc3ccc(F)cc3)C2)c1 (stereo not given) | – | – | – | – | – | –
Nc1nc2ncc(-c3ccsc3)c(N)n2n1 | – | – | – | – | – | –
c1ccc(SCCCCN2CCOCC2)cc1 | – | ? | 15.0 | ? | – | –
CCOC(=O)C1=C(C)NC(SCC(=O)O)=C(C#N)C1c1ccco1 (stereo not given) | – | – | – | – | – | –
COc1ccc2ccccc2c1CN1CCCC(CO)C1 (stereo not given) | – | – | – | – | – | –
CCN(Cc1cc2ccccc2[nH]c1=O)C(=O)C(C)C | – | – | – | 0.93µM | – | –
CCCN1Cc2cccc(C(=O)Nc3ccc(C)cc3)c2C1=O | – | · | – | – | ? | –
Cc1ccc(OCCNC(=O)c2ccccc2O)cc1 | – | ? | 12 | ? | – | –
Cc1nc2ccccc2c(=O)n1NC(=O)c1c(F)cccc1F | -68.7 | – | – | – | – | –
COCCCn1c(N)c(C(=O)NCCC(C)C)c2nc3ccccc3nc21 | – | ? | – | ? | 8.9µM | –
O=C(CCSCCc1ccccn1)Nc1ccccc1C(F)(F)F | – | · | · | · | · | ·
CCOC(=O)C1=C(C)N(CCCC(=O)O)C(=O)NC1c1ccccc1OC(=O)c1cccs1 (stereo not given) | – | · | · | · | · | ·
CNC(=O)C1CCC(Cn2c(=O)c3sccc3n(CC(=O)N3CCC(C)CC3)c2=O)CC1 (stereo not given) | – | · | · | · | · | ·
O=[N+]([O-])c1ccc(C2CCCC/C2=N/OCc2ccc(F)cc2)c([N+](=O)[O-])c1 (stereo not given) | – | 12µM | – | ? | ? | –
O=C(Nc1ccccc1)Nc1cccn(Cc2c(F)cccc2Cl)c1=O | – | – | 60 | – | ? | 95
Cc1nc2ccccc2c(=O)n1NC(=O)c1ccc(F)cc1Cl | – | – | – | 9.28µM | – | –
Cc1ccc2nc(C)c(C(=O)N/N=C/c3cccs3)n2c1 | ? | – | – | – | – | –
COc1ccc(N2Cc3ccccc3C2=NC(=O)c2cncc(Br)c2)cc1 | -81 | – | 40 | – | – | 71
CC(=O)OC1C(=O)OCC23CCC4(C)OC4C2OC2CC(OC(=O)C=CC=CC(=O)OCCC1C)C3(C)C21CO1 (stereo not given) | -96 | · | · | · | · | ·
CCC(=O)Nc1cc(ON=C(C)C)cc([N+](=O)[O-])c1 | – | – | – | – | ? | –
CCCCN1C(=O)C(=O)N(CC(=O)c2cc(C)n(C3CC3)c2C)C1=O | – | – | · | – | – | ·
O=C1C2C3CC(C(Br)C3Br)C2C(=O)N1c1ccccn1 (stereo not given) | – | ? | – | – | ? | –
CC(=O)Nc1ccc(NC(=O)CSc2nnnn2-c2ccc3c(c2)OCCO3)cc1 | – | – | – | ? | – | –
CNC(=O)Nc1ccccc1C(=O)Nc1ccccc1 | – | – | – | – | – | –
SMILES | HCMV antiviral | Pf growth 48h | CHX counter | Pf growth 96h | HCV inhibitor | Shiga toxin inh
c1ccc(Oc2nc(-c3cccnc3)nc3ccccc23)cc1 | – | 10µM | – | ? | ? | –
Cc1ccnc(N2C(=O)C3C4CC(C(Br)C4Br)C3C2=O)c1 (stereo not given) | – | – | – | 9.3µM | – | –
COc1ccc(-c2cn3c(C)c(C(=O)Nc4cccc(C)n4)sc3n2)cc1 | ? | ? | 12 | – | ? | –
CC1=CC2OC3CC4OC(=O)C=CC=CC(C(C)O)OCC(O)C(C)CC(=O)OCC2(CC1O)C4(C)C31CO1 (stereo not given) | -97 | · | · | · | · | ·
OC(c1ccc(Cl)cc1)c1ncc(-c2cccc(F)c2)[nH]1 (stereo not given) | – | · | · | · | · | ·
Cc1c(C(=O)Nc2ccccc2)sc2nc(-c3ccccc3)cn12 | – | ? | 39 | ? | 8.9µM | 61

Screening data: PubChem BioAssay, National Center for Advancing Translational Sciences (NCATS)
